Drawing on PubChem BioAssay (Tox21), this text covers Potency and outcome for 24 molecules.

In test [1] the target is Retinoic acid receptor RXR-alpha (Homo sapiens) (UniProt P19793). Put plainly: qHTS assay to identify small molecule agonists of the RXR signaling pathway (AID 1159527; calls by dose curve; note: nearly all actives have a fitted effect of over 35% in size; note: potency is the fitted concentration of half-maximal effect). A digest of the protocol: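 GeneBLAzer RXR-alpha-UAS-bla HEK 293T cells in 2% charcoal-stripped FBS medium were exposed to compounds for 16 hr at 37 C in agonist mode. Beta-lactamase reporter read as 460/530 nm FRET ratio after 2 hr substrate loading.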
Sequence of Retinoic acid receptor RXR-alpha (Homo sapiens) (P19793 whole entry, looked up): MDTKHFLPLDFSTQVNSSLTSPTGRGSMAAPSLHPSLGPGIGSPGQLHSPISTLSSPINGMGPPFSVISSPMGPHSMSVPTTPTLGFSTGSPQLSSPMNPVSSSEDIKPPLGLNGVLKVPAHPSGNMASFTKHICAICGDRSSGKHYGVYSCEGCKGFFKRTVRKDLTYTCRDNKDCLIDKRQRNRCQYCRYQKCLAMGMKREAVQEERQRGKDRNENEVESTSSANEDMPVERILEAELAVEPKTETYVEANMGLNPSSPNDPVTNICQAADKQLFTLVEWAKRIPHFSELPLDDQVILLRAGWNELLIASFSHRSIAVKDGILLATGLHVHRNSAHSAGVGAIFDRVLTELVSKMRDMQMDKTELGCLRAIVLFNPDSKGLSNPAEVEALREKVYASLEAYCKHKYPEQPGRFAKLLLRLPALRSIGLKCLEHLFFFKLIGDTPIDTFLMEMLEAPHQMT

A short description of test [2]: qHTS assay to identify small molecule agonists of the RXR signaling pathway - cell viability counter screen (AID 1159529). Note: nearly all actives have a fitted effect of over 50% in size. The method in brief: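 RXR-alpha-UAS-bla HEK 293T cells in medium with 2% charcoal-stripped FBS were pre-incubated 5 hr, then compound-treated 16 hr at 37 C. Viability was read by CellTiter-Glo luminescence in the same wells as the beta-lactamase assay, with tetraoctyl ammonium bromide as positive control.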
In general terms: Quantitative high-throughput screening tests each substance at several concentrations.

Test [3] in a line: qHTS assay to identify small molecule antagonists of the retinoid acid receptor (RAR) signaling pathway - cell viability counter screen (AID 1159551). Note: nearly all actives have a fitted effect of over 35% in size. The method in brief:
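Cells (C3RL4) are plated, incubated overnight, dosed with compound in DMSO, then given retinol at 1 uM final. After 6 h at 37 C, CellTiter-Glo is added and luminescence read following 30 min at room temperature.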

Test [4] can be described thus: qHTS assay to identify small molecule antagonists of the retinoic acid receptor (RAR) signaling pathway (AID 1159552; note: nearly all actives have a fitted effect of over 50% in size). A digest of the protocol: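 Retinol signaling pathway inhibitors screened in C3RL4 RARE-luciferase reporter cells seeded overnight at 37 C, then compounds added with 1 uM (final) retinol as pathway substrate. After 6 hr at 37 C, luciferase luminescence read after 30 min at room temperature.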

A short description of test [5]: qHTS assay to identify small molecule agonists of the retinoic acid receptor (RAR) signaling pathway (AID 1159553). Note: potency is the fitted concentration of half-maximal effect. Particulars: C3RL4 RARE luciferase reporter, agonist, 6 h; activation: at 73.3 µM (top of the series). The method in brief:
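Seed C3RL4 reporter cells at 1,000 per well and incubate overnight at 37 C. Add compounds in DMSO, incubate 6 hr. Add luciferase reagent, wait 30 min at room temperature, read luminescence.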

Test [6] can be described thus: qHTS assay to identify small molecule antagonists of the estrogen related receptor (ERR) signaling pathway from Tox21 library - cell viability counter screen (AID 1224834). Note: nearly all actives have a fitted effect of over 30% in size. The method in brief:
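ERR cells, 2,000/well; 6 h settle at 37 C/5% CO2; pin-tool compound transfer in DMSO; 17.5 h at 37 C; CellTiter-Fluor, 30 min; fluorescence intensity.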

For test [7], the target named is Luciferin 4-monooxygenase (Photinus pyralis) (UniProt P08659). Put plainly: qHTS assay to identify small molecule inhibitors of firefly luciferase (AID 1224835). Note: nearly all actives have a fitted effect of over 25% in size. Note: potency is the fitted concentration of half-maximal effect. A digest of the protocol: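 Biochemical qHTS: compounds run as interplate titrations against purified firefly enzyme, with D-luciferin and ATP each at its KM concentration. Light output recorded by CCD imaging.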
Sequence of Luciferin 4-monooxygenase (Photinus pyralis) (P08659 whole entry, looked up): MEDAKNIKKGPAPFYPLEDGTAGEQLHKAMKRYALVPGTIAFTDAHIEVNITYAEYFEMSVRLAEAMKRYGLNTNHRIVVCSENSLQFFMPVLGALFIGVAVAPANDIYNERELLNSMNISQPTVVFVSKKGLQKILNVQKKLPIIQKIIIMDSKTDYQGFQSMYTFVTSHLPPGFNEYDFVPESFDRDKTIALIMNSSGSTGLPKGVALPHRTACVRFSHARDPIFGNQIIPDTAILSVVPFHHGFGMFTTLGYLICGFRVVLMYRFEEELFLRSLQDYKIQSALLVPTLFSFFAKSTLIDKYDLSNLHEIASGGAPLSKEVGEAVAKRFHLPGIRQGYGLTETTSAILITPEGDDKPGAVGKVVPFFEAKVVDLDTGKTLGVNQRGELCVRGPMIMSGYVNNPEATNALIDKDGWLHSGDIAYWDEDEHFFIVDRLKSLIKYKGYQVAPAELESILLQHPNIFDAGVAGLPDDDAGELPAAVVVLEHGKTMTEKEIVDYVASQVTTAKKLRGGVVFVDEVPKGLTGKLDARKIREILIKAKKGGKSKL

A short description of test [8]: qHTS assay to identify small molecule agonists of the constitutive androstane receptor (CAR) signaling pathway - cell viability counter screen (AID 1224836). Note: nearly all actives have a fitted effect of over 45% in size. The method in brief:
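HepG2 cells stably carrying hCAR and a CYP2B6-2.2kb reporter; 15-concentration compounds plus PK11195 (final 0.75 uM), 23 hr at 37 C/5% CO2. Viability read by CellTiter-Fluor fluorescence.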

Test [9] can be described thus: qHTS assay to identify small molecule antagonists of the constitutive androstane receptor (CAR) signaling pathway - cell viability counter screen (AID 1224837). Note: nearly all actives have a fitted effect of over 45% in size. A digest of the protocol: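 Viability was measured with CellTiter-Fluor in a HepG2 line carrying stably transfected hCAR and a CYP2B6-2.2kb construct. Cells were exposed for 23 hr at 37 C to 15 compound concentrations with 50 nM CITCO as agonist.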

The target in test [10] is Nuclear receptor subfamily 1 group I member 3 (Homo sapiens) (UniProt Q14994). Put plainly: qHTS assay to identify small molecule antagonists of the constitutive androstane receptor (CAR) signaling pathway (AID 1224838).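 Note: HepG2 cells stably expressing hCAR with CYP2B6 luciferase reporter stimulated by CITCO; nearly all actives have a fitted effect of over 40% in size.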 The method in brief: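 Antagonist mode used CITCO at a final 50 nM to activate CAR in human hepatoma HepG2 cells carrying stable hCAR and a 2.2 kb CYP2B6 promoter-luciferase construct. Compounds were tested at 15 concentrations over 24 h, with luminescence as the end point.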
Sequence of Nuclear receptor subfamily 1 group I member 3 (Homo sapiens) (Q14994 whole entry, looked up): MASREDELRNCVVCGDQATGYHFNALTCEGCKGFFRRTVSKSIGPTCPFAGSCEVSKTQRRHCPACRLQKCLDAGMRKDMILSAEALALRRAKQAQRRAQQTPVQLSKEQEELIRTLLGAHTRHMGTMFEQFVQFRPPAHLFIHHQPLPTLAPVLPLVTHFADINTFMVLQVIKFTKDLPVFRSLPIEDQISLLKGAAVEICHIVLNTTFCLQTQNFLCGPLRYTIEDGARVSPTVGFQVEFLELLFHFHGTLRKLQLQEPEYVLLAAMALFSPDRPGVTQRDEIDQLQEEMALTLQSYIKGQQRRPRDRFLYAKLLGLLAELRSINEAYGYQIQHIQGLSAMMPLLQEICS

Records with an inconclusive call do not appear. Unmarked numbers belong to inactive results. Activity calls are given as the source filed them. Unless noted, calls come from the whole dose curve; as a rule, active = well fitted curve in the direction sought with a large enough effect in the repeat runs; inconclusive = weak or mixed curves; inactive = no such curve, though single readings can be large; an effect the other way counts as inactive or inconclusive.

As for `CC(=O)OC(C(=O)c1ccccc1)c1ccccc1` (stereo not given), the Potency result in test [1], in [4], in test [5], in test [6], in test [7] and in test [9] was “inactive” each time. Moreover, the Potency result in test [10] was “inactive”. The outcome in [2], in test [3] and in test [8] was inactive.

As for `CCCCCCCC/C=C\CCCCCCCC(=O)OC[C@@H](O)[C@H]1OC[C@H](O)[C@H]1O`, the Potency entry in test [1], in [4], in test [5], in test [6], in test [7] and in test [9] was “inactive” throughout. For the same molecule, the molecule was called inactive in [2], in test [3] and in test [8].

With `C1CCN2C[C@@H]3C[C@@H](CN4CCCC[C@@H]34)[C@H]2C1`, the Potency entry in [1], in [4], in [5], in test [6], in test [7] and in test [9] was “inactive” in each case. Moreover, in [10], the Potency entry was “inactive”. The outcome in test [2], in [3] and in test [8] was inactive.

Take `CN(C1CCCCC1)S(=O)(=O)c1ccccc1N`: the Potency result in [1], in test [4], in [5], in [6], in test [7] and in test [9] was “inactive” throughout. Besides, the Potency result in test [10] was “inactive”. The call in test [2], in test [3] and in test [8] was inactive.

For `C=CCOc1cc(Cl)ccc1C(=O)NCCN(CC)CC`, the Potency entry in test [1], in [4], in [5], in [6], in test [7] and in test [9] was “inactive” each time. Besides, in test [10], the Potency entry was “inactive”. The result in [2], in test [3] and in test [8] was inactive.

On to `CC(CC(=O)O)CC(C)(C)C` (stereo not given), for which the Potency result in test [1], in test [4], in test [5], in test [6], in [7] and in test [9] was “inactive” in each case. Further, in test [10], the Potency result is “inactive”. The outcome in test [2], in test [3] and in test [8] was inactive.

`CN(C)CCCNCCC#N`: the Potency result in test [1], in test [4], in [5], in test [6], in test [7] and in [9] was “inactive” throughout. Besides, the Potency result in test [10] is “inactive”. Also, the result in [2], in test [3] and in [8] was inactive.

In the case of `CC(C)CCCC(C)CC=O` (stereo not given), the Potency result in test [1], in [4], in test [5], in test [6], in test [7] and in [9] was “inactive” each time. Besides, the molecule was classed as inactive in [2], in test [3] and in [8].

For `CO[Si](CCCCl)(OC)OC`, the Potency result in test [1], in test [4], in test [5], in test [6], in test [7] and in [9] was “inactive” in each case. Moreover, the Potency entry in test [10] was “inactive”. The molecule was classed as inactive in [2], in test [3] and in test [8].

In the case of `CN(C)CCOCCN(C)CCO`, the Potency result in [1], in test [4], in test [5], in test [6], in test [7] and in test [9] was “inactive” each time. The call in test [2], in test [3] and in test [8] was inactive.

Take `CCOC(=O)C(=O)c1csc(NC=O)n1`: the Potency entry in test [1], in test [4], in test [5], in [6], in test [7] and in [9] was “inactive” in each case. Also, the molecule was classed as inactive in [2], in [3] and in [8].

With `O=C(O)c1ccccc1C(=O)OCc1ccccc1`, the Potency entry in test [1], in test [4], in test [6], in test [9] and in test [10] was “inactive” in each case. Further, the molecule was called inactive in test [2], in [3] and in [8]. Moreover, the Potency in [5] is 48.6 µM (active); in [7], 39.9 µM (active).

For the molecule `CCOc1ccc(NC(=O)OC(C)C)cc1OCC`, the Potency result in test [1], in test [4], in test [5], in test [6], in [7] and in test [9] was “inactive” throughout. Besides, the Potency entry in test [10] is “inactive”. Besides, the outcome in [2], in test [3] and in test [8] was inactive.

`SCCSCCS`: the Potency entry in test [1], in test [4], in [5], in test [6], in test [7] and in test [9] was “inactive” each time. The result in test [2], in [3] and in [8] was inactive.

For `Nc1cc(Cl)cc(S(=O)(=O)O)c1O`, the Potency entry in test [1], in [4], in test [5], in test [6], in test [7] and in [9] was “inactive” throughout. The Potency entry in test [10] was “inactive”. Further, the call in [2], in test [3] and in test [8] was inactive.

Turning to `O=C(O)c1c(Cl)ccc(Cl)c1Cl`, in test [1], the Potency was 15.5 µM (active). The molecule was classed as inactive in test [2], in test [3] and in test [8]. Besides, the Potency result in test [4], in test [5], in test [6], in test [7], in test [9] and in test [10] was “inactive” throughout.

Regarding `CC(Cl)COP(=O)(OCC(C)Cl)OCC(C)Cl` (stereo not given), the Potency result in test [1], in test [4], in test [5], in test [6], in test [7] and in [9] was “inactive” each time. The Potency entry in test [10] was “inactive”. Moreover, the molecule was classed as inactive in [2], in test [3] and in [8].

`FC(F)(F)/C(=N\OCC1OCCO1)c1ccc(Cl)cc1`: the Potency result in test [1], in test [4], in [5], in test [6], in test [7] and in test [9] was “inactive” throughout. Besides, in test [10], the Potency result was “inactive”. Further, the molecule was classed as inactive in [2], in test [3] and in [8].

For `CCC(=O)OCCC(C)CCC=C(C)C` (stereo not given), the Potency result in test [1], in test [4], in [5], in test [6], in [7] and in [9] was “inactive” in each case. For the same molecule, in test [10], the Potency result was “inactive”. For the same molecule, the outcome in [2], in test [3] and in test [8] was inactive.

As for `CCCCC(CC)COC(=O)c1ccccc1` (stereo not given), the Potency result in test [1], in [4], in test [5], in [6], in [7] and in test [9] was “inactive” each time. Besides, the Potency result in test [10] was “inactive”. Moreover, the molecule was classed as inactive in [2], in test [3] and in test [8].

`CCC(=O)c1ccc(O)cc1`: the Potency result in test [1], in [4], in [5], in [6], in test [7] and in [9] was “inactive” each time. Also, the Potency result in test [10] was “inactive”. Further, the outcome in test [2], in [3] and in test [8] was inactive.

For the molecule `C=CCOc1c(Br)cc(Br)cc1Br`, the Potency entry in [1], in test [4], in test [5], in test [6], in [7] and in test [9] was “inactive” each time. The Potency entry in test [10] is “inactive”. Also, the result in [2], in test [3] and in test [8] was inactive.

Take `COc1cccc2sc(N)nc12`: the Potency result in [1], in test [4], in test [5], in test [6], in [7] and in test [9] was “inactive” throughout. The Potency entry in test [10] is “inactive”. Also, the molecule was classed as inactive in test [2], in [3] and in [8].

As for `O=C(CN1CCN(Cc2ccc3c(c2)OCO3)CC1)N1c2ccccc2Sc2ccccc21`, the Potency entry in test [1], in [4], in [5], in [6], in test [7] and in test [9] was “inactive” throughout. Besides, in test [10], the Potency entry was “inactive”. The outcome in [2], in test [3] and in test [8] was inactive.
